From PubChem BioAssay (NCATS)
Results filed as inconclusive are left out. Some structures have more than one record in an assay (separate samples or runs), and their calls can disagree. Active and inactive are the calls of the source. Unless noted, how the calls were made is not given here.

Key:
[1] = qHTS profiling of the MIPE4 collection as inhibitors of Plasmodium falciparum (DD2) proliferation (AID 743345); settings: P. falciparum Dd2 in erythrocytes, SYBR Green DNA, 72 h
In short: (§1)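 Erythrocytes infected with P. falciparum (0.3% parasitemia, 2.5% hematocrit) incubated with compounds 72 h at 37 C, 5% CO2. Lysis with saponin/Triton buffer containing SYBR Green I, overnight at room temperature in the dark; DNA fluorescence (485/535 nm) normalised to 0.29 uM artemisinin and DMSO.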

[2] = qHTS profiling of the MIPE4 collection as inhibitors of Plasmodium falciparum (DD2) proliferation (Rep 2) (AID 743346); settings: P. falciparum Dd2 in erythrocytes, SYBR Green DNA, 72 h
In short: as §1

[3] = qHTS profiling of the MIPE4 collection as inhibitors of Plasmodium falciparum (HB3) proliferation (AID 743347);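 further: plate controls were DMSO vehicle wells for no effect and artemisinin wells for full effect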; settings: P. falciparum HB3 in erythrocytes, SYBR Green DNA, 72 h
In short: as §1

[4] = High-throughput drug toxicity screening in the BPDCN cell line Gen2.2 (AID 1224824); settings: Gen2.2 BPDCN cells; at 45.8 µM (top of the series) unless noted;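 further: cells exposed to compounds for 48 h before reading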
In short: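 Gen2.2, 500 cells/well, phenol red-free RPMI/10% FBS/Pen-Strep; 48 h cpd, 37 °C/5% CO2; CTG lum, 15 min RT. Norm: DMSO = 100%, bortezomib 9.2 uM final = 0%.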

[5] = High-throughput drug toxicity screening in the BPDCN cell line Cal-1 (AID 1224825); settings: Cal-1 BPDCN cell viability, qHTS; at 45.8 µM (top of the series) unless noted
In short: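 Exponentially growing Cal-1 cells, 500 per well in phenol red-free RPMI with 10% FBS, were exposed to compounds for 48 h at 37 °C, 5% CO2. Viability was read by CellTiter-Glo luminescence and normalised to DMSO (100%) and 9.2 uM bortezomib (0%).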

[6] = qHTS assay for measurement of the activity of small molecule inhibitors on Zika virus induced Caspase-3 activity in human iPSC derived neural progenitor cells (hNPCs) (AID 1224857; active means well fitted inhibition curve with a large enough effect; further: nearly all actives have a fitted effect of over 65% in size; further: potency means the concentration at half of the fitted maximal effect)
In short: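 Cells were plated at 350 per well and grown 16 to 20 hours. Compound pretreatment lasted one hour, after which ZIKV (2 FFU/cell) was added for 6 hours. Percent inhibition was normalized between uninfected and infected controls.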

[7] = qHTS Screen of the MIPE 4.0 Collection Against Ewings Sarcoma (TC71) (AID 1259253; active means well fitted inhibition curve with a large enough effect; further: nearly all actives have a fitted effect of over 40% in size; further: potency means the concentration at half of the fitted maximal effect)
In short: (§2)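 Here, cells in 5% FBS RPMI were exposed for two days (48 h) to compound dilutions added four hours after plating. ATP-based CellTiter-Glo luminescence measured viability, normalized to vehicle and no-cell blanks.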

[8] = qHTS Screen of the MIPE 4.0 Collection Against Ewings Sarcoma (RDES) (AID 1259252; active means well fitted inhibition curve with a large enough effect; further: nearly all actives have a fitted effect of over 35% in size; further: potency means the concentration at half of the fitted maximal effect)
In short: as §2

[9] = qHTS Screen of the MIPE 4.0 Collection Against Ewings Sarcoma (EW8) (AID 1259255; active means well fitted inhibition curve with a large enough effect;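 further: 100% = DMSO-treated cells and 0% = medium-only wells without cells; nearly all actives have a fitted effect of over 35% in size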)
In short: as §2

[10] = qHTS assay for measurement of the activity of small molecule inhibitors on Zika virus induced Caspase-3 activity in human astrocytoma cells (AID 1224859; active means well fitted inhibition curve with a large enough effect;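 further: plate controls were ZIKV-infected untreated cells for no effect and uninfected cells for full effect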)
In short: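 Percent inhibition of virus-induced caspase-3/7 signal is calculated against uninfected and ZIKV-infected control cells. Cells are SNB-19, infected at 2 FFU/cell for 6 h after 1 h compound exposure.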

[11] = at 28.5 µM (top of the series) unless noted

SMILES: Cc1nccn1CC1CCc2c(c3ccccc3n2C)C1=O (stereo not drawn)
- parasite growth remaining, % of DMSO control (lower = more inhibition) [1, 11]: 80.4%
- parasite growth, % of control (lower = inhibition) [2, 11]: 40.2%
- growth, % of control [3, 11]: 54.5%
- cell viability, % of control (lower = more cytotoxic) [4]: 105%
- viability (% of control) [5]: 92.7%
- Potency [6]: inactive
- Potency [7]: 16.6 µM (active)

SMILES: CCCCN(CCCC)CCC(O)c1cc2c(Cl)cc(Cl)cc2c2cc(C(F)(F)F)ccc12 (stereo not drawn)
- parasite growth remaining, % of DMSO control (lower = more inhibition) ([1]; at 9.64 µM (top of the series)): 8.22%
- parasite growth remaining, % of DMSO control (lower = more inhibition) ([1]; at 28.5 µM (top of the series)): 7.14%
- parasite growth, % of control (lower = inhibition) ([2]; at 9.64 µM (top of the series)): 11%
- parasite growth, % of control (lower = inhibition) ([2]; at 28.5 µM (top of the series)): 10.3%
- growth, % of control ([3]; at 9.64 µM (top of the series)): 5.69%
- growth, % of control ([3]; at 28.5 µM (top of the series)): 7.8%
- cell viability, % of control (lower = more cytotoxic) [4]: 34.8%
- viability (% of control) [5]: 64.8%
- Potency [6]: inactive
- Potency [8]: inactive

SMILES: CCCCCCCCCCCCCCCCCCCCCCO
- parasite growth remaining, % of DMSO control (lower = more inhibition) [1, 11]: 124%
- growth, % of control [3, 11]: 105%
- cell viability, % of control (lower = more cytotoxic) [4]: 148%
- viability (% of control) [5]: 105%
- Potency [6]: inactive
- Potency [8]: inactive
- Potency [7]: inactive
- Potency [9]: inactive

SMILES: Cc1ccc(S(=O)(=O)NC(=O)NN2CC3CCCC3C2)cc1 (stereo not drawn)
- parasite growth remaining, % of DMSO control (lower = more inhibition) [1, 11]: 13.9%
- parasite growth, % of control (lower = inhibition) [2, 11]: 16.9%
- growth, % of control [3, 11]: 7.17%
- cell viability, % of control (lower = more cytotoxic) [4]: 109%
- viability (% of control) [5]: 35.2%
- Potency [6]: inactive
- Potency [8]: 18.7 µM (active)
- Potency [7]: 16.6 µM (active)

SMILES: N=C(N=C(N)N)N1CCOCC1
- parasite growth remaining, % of DMSO control (lower = more inhibition) [1, 11]: 96.2%
- parasite growth, % of control (lower = inhibition) [2, 11]: 93.1%
- growth, % of control [3, 11]: 101%
- cell viability, % of control (lower = more cytotoxic) [4]: 139%
- viability (% of control) [5]: 127%
- Potency [6]: inactive
- Potency [10]: inactive

SMILES: Cc1nc2n(c(=O)c1CCN1CCC(c3noc4cc(F)ccc34)CC1)CCCC2
- cell viability, % of control (lower = more cytotoxic) [4]: 80.6%
- viability (% of control) [5]: 103%
- Potency [6]: inactive
- Potency [7]: inactive
- Potency [9]: inactive

SMILES: CC(C)c1nc(CN(C)C(=O)N[C@H](C(=O)N[C@@H](Cc2ccccc2)C[C@H](O)[C@H](Cc2ccccc2)NC(=O)OCc2cncs2)C(C)C)cs1
- parasite growth remaining, % of DMSO control (lower = more inhibition) [1, 11]: 66.3%
- parasite growth, % of control (lower = inhibition) [2, 11]: 41.9%
- growth, % of control [3, 11]: 15.5%
- cell viability, % of control (lower = more cytotoxic) [4]: 28.1%
- viability (% of control) [5]: 94.9%
- Potency [6]: inactive
- Potency [8]: inactive

SMILES: C=CCc1cc(OC)c(O)c(C(=O)NCCO)c1
- cell viability, % of control (lower = more cytotoxic) [4]: 134%
- viability (% of control) [5]: 128%
- Potency [10]: inactive

SMILES: Oc1ccc2ccccc2c1SSc1c(O)ccc2ccccc12
- parasite growth remaining, % of DMSO control (lower = more inhibition) [1, 11]: 53.4%
- parasite growth, % of control (lower = inhibition) [2, 11]: 30.4%
- growth, % of control [3, 11]: 9.78%
- cell viability, % of control (lower = more cytotoxic) [4]: 2.05%
- viability (% of control) [5]: 0.636%
- Potency [6]: 8.91 µM (active)

SMILES: CC(C)c1ccc2oc3nc(N)c(C(=O)O)cc3c(=O)c2c1
- parasite growth remaining, % of DMSO control (lower = more inhibition) [1, 11]: 91.1%
- parasite growth, % of control (lower = inhibition) [2, 11]: 71.7%
- growth, % of control [3, 11]: 74%
- cell viability, % of control (lower = more cytotoxic) [4]: 98.6%
- viability (% of control) [5]: 97.4%
- Potency [6]: 1.66 µM (active) and inactive

SMILES: CCC1=C(C)CN(C(=O)NCCc2ccc(S(=O)(=O)NC(=O)NC3CCC(C)CC3)cc2)C1=O (stereo not drawn)
- parasite growth remaining, % of DMSO control (lower = more inhibition) [1, 11]: 91.8%
- growth, % of control [3, 11]: 99.4%
- cell viability, % of control (lower = more cytotoxic) [4]: 114%
- viability (% of control) [5]: 118%
- Potency [6]: inactive
- Potency [7]: inactive
- Potency [9]: inactive

SMILES: O=c1ccc2ccc(O)c(O)c2o1
- parasite growth remaining, % of DMSO control (lower = more inhibition) [1, 11]: 34.2%
- parasite growth, % of control (lower = inhibition) [2, 11]: 19.7%
- growth, % of control [3, 11]: 162%
- cell viability, % of control (lower = more cytotoxic) [4]: 42.5%
- viability (% of control) [5]: 20.8%
- Potency [7]: 14.8 µM (active)

SMILES: CN(C)[C@@H](CCOc1cccc2ccccc12)c1ccccc1
- parasite growth remaining, % of DMSO control (lower = more inhibition) [1, 11]: 14.4%
- growth, % of control [3, 11]: 15.2%
- cell viability, % of control (lower = more cytotoxic) [4]: 165%
- viability (% of control) [5]: 78.2%
- Potency [10]: inactive
- Potency [7]: 26.4 µM (active)

SMILES: CCc1nc(N)nc(N)c1-c1ccc(Cl)cc1
- parasite growth remaining, % of DMSO control (lower = more inhibition) [1, 11]: 83.6%
- parasite growth, % of control (lower = inhibition) [2, 11]: 85.4%
- growth, % of control [3, 11]: 18.1%
- cell viability, % of control (lower = more cytotoxic) [4]: 136%
- viability (% of control) [5]: 37.1%
- Potency [10]: inactive
- Potency [7]: 1.32 µM (active)
